The values that follow come from the supplement of paper PMC11417369.

The full ranking holds about 25,000 sequences; the median of “ln(normalized median fluorescence intensity)” is about 7.1, and the highest 2% start at about 10. The sample as a whole holds a higher share of the highest values than the screen did.

In the assay the test system is PfSIP2 AP2 domain 1 (GST-tagged). As to the kind of experiment: gcPBM binding intensity (ln(normalized median fluorescence intensity)); higher = stronger DNA binding. The method in brief:
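Binding intensity is defined as the maximum Masliner-normalised natural-log median intensity across replicate spots for either probe orientation. It was measured on an Agilent 4 × 180k array of primer-extended double-stranded 36-bp intergenic genomic probes and negative controls, to which GST-tagged P. falciparum DNA-binding domains made in E. coli were applied for 1 h in 1× PBS with 1% milk, 0.2 mg/ml BSA, 0.5% salmon testes DNA and 0.03% Triton X-100. Detection was by Alexa488 anti-GST antibody and scanning at 488 nm.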
As to “AATATATGTAAATGGACACACACATATATATATATA [CACACA_site9220]”, the “gcPBM binding intensity (ln)” value turned out to be 9.61.

For “ATATCGGGTGCATTAACACACATTTATTTGAATAAA [CACACA_site2350]”, the “gcPBM binding intensity (ln)” value was found to be 11.7.

Regarding “ACAAAGTAAAATAATGCATGTAGGTATACATAATTA [TGCATGCA_site607]”, the “gcPBM binding intensity (ln)” value is 6.64.

Regarding “TTTTGTAGTTTATAAATAAAAGAGAATATGGTGCTT [CACACA_negctrl_site413]”, the “gcPBM binding intensity (ln)” value is 7.7.

Take “AAAAAAAAAAAATAAAGTACTAAATAATACATTATA [XGTACX_site6203]”: the “gcPBM binding intensity (ln)” value came to 7.02.

For the sequence “ACATATATATATATATATAATATTTTATATTTATTA [CACACA_negctrl_site713]”, the “gcPBM binding intensity (ln)” value came to 7.49.

“TATTTATTGTGACACTTTTATTATTTTATGATAAAA [CACACA_negctrl_site37]”: the “gcPBM binding intensity (ln)” value was 6.97.

Consider “AAAATATAAAGTATTTGTACATAATATATTTTTAAA [XGTACX_site3494]”, for which the “gcPBM binding intensity (ln)” value worked out at 6.81.

Consider “TATATATATATAGACACACACACACCCATATATATA [CACACA_site4117]”, for which the “gcPBM binding intensity (ln)” value was 9.12.

For “TTGTATATATTTCCTTGTACGTAATAATTCTTATTG [XGTACX_site3938]”, the “gcPBM binding intensity (ln)” value was 7.19.

“ATTTTATGAAATGTTGCACACAAAAAACAACATGTT [CACACA_site8408]”: the “gcPBM binding intensity (ln)” value stood at 7.66.

As for “CTATAATATTAGTGCACACACAAAAATGTACTAAAC [CACACA_site6442]”, the “gcPBM binding intensity (ln)” value worked out at 11.3.

Turning to “TATATATATAAGTGCACACTGAACCAAGAAAATTAT [CACACA_site3008]”, the “gcPBM binding intensity (ln)” value is 10.5.

In the case of “ATATATATATATATATGTACATAGAGAAGTATCTTT [XGTACX_site4737]”, the “gcPBM binding intensity (ln)” value came out at 9.91.

As to “AAAATTAGATTATGCACACACACTTAAAAATAATAA [CACACA_site1975]”, the “gcPBM binding intensity (ln)” value was found to be 8.5.

As for TTGTTCTTTTGAAAGGTGCAAAAGAAAAATAATTAA, the “gcPBM binding intensity (ln)” value is 11.2.

Regarding “TGATAAAATATTAAATTATTTCTTTATTTAAAGATT [CACACA_negctrl_site370]”, the “gcPBM binding intensity (ln)” value worked out at 6.67.

As to “AAATTTATTTCTGTGTGTCCACAAAAAAAAATCTTT [XGTACX_site691]”, the “gcPBM binding intensity (ln)” value came out at 6.91.

“ACAAAAAAAAACGTGGTGCATTAATAATATTGTATA [GTGCAC_site9469]”: the “gcPBM binding intensity (ln)” value was 10.3.

As for “ATATGTACGCAAGGTGCACACTGGTGCATTAAAAAA [CACACA_site1801]”, the “gcPBM binding intensity (ln)” value is 12.3.

In the case of “CTATAATAACATAACACACACATGTATTTATAGGTG [CACACA_site6298]”, the “gcPBM binding intensity (ln)” value is 7.05.

As for “GTATTATATATATAGGTGCATATATATATATAAATA [GTGCAC_site9787]”, the “gcPBM binding intensity (ln)” value is 10.8.

Take “TACTTTTATATGAATACACACAGGAATATAAATATG [CACACA_site7647]”: the “gcPBM binding intensity (ln)” value amounted to 7.2.

Regarding “TTAAAAGAATATAATGCACACATTATTTTATTTTAT [CACACA_site3772]”, the “gcPBM binding intensity (ln)” value was 7.03.

As for “TTATATATTTATATATGTACACATTTTACCATTTTT [XGTACX_site2142]”, the “gcPBM binding intensity (ln)” value worked out at 6.9.

As to “CACATATACAAAAAGAAATGTTTAGTTGAAAATTAA [CACACA_negctrl_site1407]”, the “gcPBM binding intensity (ln)” value was determined as 6.67.

Turning to “TATAAATTTTGTTTAGCACACACACCGACATACATA [CACACA_site9033]”, the “gcPBM binding intensity (ln)” value is 7.28.

Turning to “ATACTATTATATATATGTACATATATATGATGCTCT [XGTACX_site1771]”, the “gcPBM binding intensity (ln)” value worked out at 7.22.

Turning to “AAAAAATAAAAAATATGTACACATTCAAAATTTTAC [XGTACX_site8479]”, the “gcPBM binding intensity (ln)” value amounted to 6.91.

Take “AAAATACACGCATACACACACACACCCACCCATATA [CACACA_site639]”: the “gcPBM binding intensity (ln)” value amounted to 7.14.

With “TAATTATGCCAACACACACACACACCCAACTAAAAA [CACACA_site8823]”, the “gcPBM binding intensity (ln)” value was 7.32.

Take “TTTCTATATTGGCATACATGCAAGAACGAAAAGATT [TGCATGCA_site117]”: the “gcPBM binding intensity (ln)” value was found to be 7.09.

For the sequence ATATGAAACATGAAGGTGCATAATGTGTATATTTAT, the “gcPBM binding intensity (ln)” value was determined as 10.8.

Turning to “ATATATATATATGCATGTACATATATTTGTTATATC [XGTACX_site3197]”, the “gcPBM binding intensity (ln)” value was 9.3.

As to “CTACCTTTAATATATACACACACATAAAAAAAATAT [CACACA_site8548]”, the “gcPBM binding intensity (ln)” value is 7.44.

Take GATAATCAGAATGGGGTGCAAAGAAAAAAAAAAAAA: the “gcPBM binding intensity (ln)” value worked out at 11.3.

With “ATATGTAAAATATGGTGTACAATCAAATAAAAAAAA [XGTACX_site6270]”, the “gcPBM binding intensity (ln)” value amounted to 7.16.

As for “AGTTTTATATAAGCTTGTACTTAATATTATTAAGTA [XGTACX_site5919]”, the “gcPBM binding intensity (ln)” value was 6.99.

On to “TTTGTTTTTCATAGTGCACACATAACCAAAAATAGT [CACACA_site9030]”, for which the “gcPBM binding intensity (ln)” value was found to be 10.5.

As for “TATTTATTATTATGTACACACTATATTAAAACATAA [CACACA_site4549]”, the “gcPBM binding intensity (ln)” value is 7.08.

Consider CATGAATATTTTAATGTGCACATTTATCATTATATG, for which the “gcPBM binding intensity (ln)” value is 8.69.

For TAATATAATGATGCAGTGCATATGTTAAAATGAAAA, the “gcPBM binding intensity (ln)” value worked out at 8.72.

Consider AAATGAATATTCATAGTGCAATATATAAATGAAAAT, for which the “gcPBM binding intensity (ln)” value was 7.94.

Take TCATAGGGGTAGAAGGTGCAATAAAAAAGAAGAAAA: the “gcPBM binding intensity (ln)” value came out at 10.7.

On to “ATTAAAAAATCCATAGTGCACTACGATAGGTTCCGA [GTGCAC_site9463]”, for which the “gcPBM binding intensity (ln)” value was found to be 10.5.

In the case of “ATAAATAAATTTATACGTACACATAATATATATATA [XGTACX_site4634]”, the “gcPBM binding intensity (ln)” value amounted to 8.89.
